Publication PMC4336329 (PLoS ONE, 2015)
Out of some 310,000 compounds screened, about 14,000 (4.5%) showed an effect of 50% or more. The effect is printed as a negative number. The sample holds strong results, similar compounds and a random draw of the others, so the mix is not that of the screen.

What follows are compounds tested against human ether-à-go-go-related gene (hERG) potassium channel (human, UniProt Q12809) (assay: primary screen, population patch clamp on CHO cells stably expressing hERG; higher = less effect of the substance).
human ether-à-go-go-related gene (hERG) potassium channel, sequence (Q12809 whole entry, looked up): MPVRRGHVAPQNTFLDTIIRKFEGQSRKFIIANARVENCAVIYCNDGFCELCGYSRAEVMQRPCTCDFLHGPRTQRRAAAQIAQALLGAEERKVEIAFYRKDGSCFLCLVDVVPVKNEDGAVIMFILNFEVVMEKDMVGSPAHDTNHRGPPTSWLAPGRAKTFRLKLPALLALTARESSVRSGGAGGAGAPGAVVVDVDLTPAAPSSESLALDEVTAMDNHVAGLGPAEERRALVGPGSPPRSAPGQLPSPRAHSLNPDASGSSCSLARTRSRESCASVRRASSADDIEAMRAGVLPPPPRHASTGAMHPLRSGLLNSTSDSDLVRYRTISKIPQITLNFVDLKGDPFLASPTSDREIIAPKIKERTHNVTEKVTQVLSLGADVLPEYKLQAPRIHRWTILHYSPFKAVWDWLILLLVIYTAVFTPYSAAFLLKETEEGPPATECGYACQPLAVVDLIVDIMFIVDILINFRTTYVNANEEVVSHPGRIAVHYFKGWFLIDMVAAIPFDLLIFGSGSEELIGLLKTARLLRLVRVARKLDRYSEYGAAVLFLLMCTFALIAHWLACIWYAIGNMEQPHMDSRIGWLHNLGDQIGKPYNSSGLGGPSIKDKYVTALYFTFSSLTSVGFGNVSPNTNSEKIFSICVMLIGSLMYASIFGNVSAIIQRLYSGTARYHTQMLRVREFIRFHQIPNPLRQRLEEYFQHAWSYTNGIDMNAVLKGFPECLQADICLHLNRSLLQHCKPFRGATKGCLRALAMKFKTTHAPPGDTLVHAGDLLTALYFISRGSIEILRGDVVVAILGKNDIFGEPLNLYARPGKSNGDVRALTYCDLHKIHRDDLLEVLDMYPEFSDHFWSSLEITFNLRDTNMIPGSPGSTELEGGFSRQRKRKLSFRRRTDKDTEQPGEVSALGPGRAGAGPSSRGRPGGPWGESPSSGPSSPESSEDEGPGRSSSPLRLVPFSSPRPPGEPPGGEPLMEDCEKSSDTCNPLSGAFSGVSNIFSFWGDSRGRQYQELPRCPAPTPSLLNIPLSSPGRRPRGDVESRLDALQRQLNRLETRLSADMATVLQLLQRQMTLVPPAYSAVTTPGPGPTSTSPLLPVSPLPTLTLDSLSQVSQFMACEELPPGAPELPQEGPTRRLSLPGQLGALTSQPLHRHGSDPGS
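Note: peak tail current of the secondary pulse compared with the same well before compound.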

Going from `Cc1ccccc1C(=O)Nc1ccnn1C1CCN(Cc2cccnc2)CC1` to `O=C(Nc1ccnn1C1CCN(Cc2cccnc2)CC1)c1ccccc1Cl`, the “hERG current change (%, negative = inhibition) at 10uM” value rises from -77.4% to -37.1%.

First: COc1ccccc1C(=O)Nc1ccnn1C1CCN(Cc2cnc(N(C)C)s2)CC1
Second: Cc1ncc(CN2CCC(n3nccc3NC(=O)c3ccccc3)CC2)s1
The “hERG current change (%, negative = inhibition) at 10uM” value of the first is lower: -65% for the first, -19% for the second.

Going from `COc1ccccc1CN1CCC(n2nccc2NC(=O)c2ccccc2Cl)CC1` to `O=C(Nc1ccnn1C1CCN(Cc2ccccc2)CC1)c1ccccc1Cl`, the “hERG current change (%, negative = inhibition) at 10uM” value rises from -76.2% to -76.1%.

First: Cc1cc(CN2CCC(n3nccc3NC(=O)c3ccccc3Cl)CC2)cc(C)c1O
Second: Cc1cc(C)c(CN2CCC(n3nccc3NC(=O)c3ccccc3Cl)CC2)cc1C
The “hERG current change (%, negative = inhibition) at 10uM” value of the first is lower: -74.2% for the first, -50.8% for the second.

First: COc1cccc(OC)c1OC(=O)/C=C/c1ccc(C)o1
Second: COc1cc(C(=O)NCCSc2ccc(Cl)cc2)cc(OC)c1OC
The “hERG current change (%, negative = inhibition) at 10uM” value of the first is higher: 6.2% for the first, -3.08% for the second.

Compared with `CC(C)(C)C(=O)NCCCNc1ccc([N+](=O)[O-])cc1`, `CC(C)(C)c1ccc(C(=O)NCCC(=O)NCc2ccco2)cc1` is lower in “hERG current change (%, negative = inhibition) at 10uM” value: -24.7% for the first, -36.1% for the second.

Compared with `Cc1cc(C)n2nc(CCc3ccccc3)nc2n1`, `Cc1nc2ccccc2c(=O)n1Cc1ccco1` is higher in “hERG current change (%, negative = inhibition) at 10uM” value: -12.8% for the first, -7.41% for the second.

Compared with `O=C(O)CCC(=O)NC1CCCCC1`, `CC(OC(=O)C1=COCCO1)C(=O)NC1CCCCC1C` (stereo not drawn) is higher in “hERG current change (%, negative = inhibition) at 10uM” value: 6.89% for the first, 12.7% for the second.

First: COc1ccc(/C=C/c2nc(-c3ccccc3O)n(-c3ccccc3)n2)cc1
Second: COc1ccc(N2C(=O)c3ccccc3NC2c2ccc(OC)c(CSc3ccccn3)c2)cc1 (stereo not drawn)
The “hERG current change (%, negative = inhibition) at 10uM” value of the first is lower: -2.17% for the first, 2.62% for the second.

Going from `COc1ccc(OC)c(CNc2ccc([N+](=O)[O-])cc2C)c1` to `CCOc1ccc(N/C=C/C(=O)c2ccc(OC)cc2)c([N+](=O)[O-])c1`, the “hERG current change (%, negative = inhibition) at 10uM” value rises from 3.55% to 24.5%.

First: Cc1ccccc1C(=O)Nc1ccnn1C1CCN(Cc2ccccn2)CC1
Second: Cc1cccc(CN2CCC(n3nccc3NC(=O)c3ccccc3C)CC2)n1
The “hERG current change (%, negative = inhibition) at 10uM” value of the first is lower: -33.9% for the first, -19.9% for the second.

Going from `O=C(Nc1ccnn1C1CCN(C2CCCC2)CC1)c1ccccc1Cl` to `O=C(Nc1ccnn1C1CCN(C2CCC2)CC1)c1ccccc1Cl`, the “hERG current change (%, negative = inhibition) at 10uM” value falls from -45% to -63.6%.

Going from `CCc1ccc(CN2CCC(n3nccc3NC(=O)c3ccccc3C)CC2)cc1` to `CCc1ccc(CN2CCC(n3nccc3NC(=O)c3ccccc3Cl)CC2)cc1`, the “hERG current change (%, negative = inhibition) at 10uM” value falls from -76.2% to -84.4%.

Going from `Cc1ccccc1C(=O)Nc1ccnn1C1CCN(Cc2ccncc2)CC1` to `CSc1ccc(CN2CCC(n3nccc3NC(=O)c3ccccc3C)CC2)cc1`, the “hERG current change (%, negative = inhibition) at 10uM” value falls from -45.1% to -75%.

Compared with `O=C(Nc1ccnn1C1CCN(C2CCC2)CC1)c1ccccc1`, `CCN1CCC(n2nccc2NC(=O)c2ccccc2Cl)CC1` is lower in “hERG current change (%, negative = inhibition) at 10uM” value: -0.539% for the first, -21% for the second.

First: C=CCN1C(=O)C(C)(C)Nc2ccccc21
Second: O=C1Nc2ccccc2/C1=C/c1ccccc1F
The “hERG current change (%, negative = inhibition) at 10uM” value of the first is lower: 6.7% for the first, 26.3% for the second.

First: O=C(c1cccnc1Cl)N(Cc1ccccc1)Cc1ccccc1
Second: c1ccc(-c2cnc(-c3ccccc3)nc2)cc1
The “hERG current change (%, negative = inhibition) at 10uM” value of the first is lower: -17.7% for the first, 13.4% for the second.

First: CC(=O)Nc1ccc(-c2csc(-c3cccnc3)n2)cc1
Second: O=C(Cc1cccs1)N1CCN(c2nc(-c3ccc(Cl)cc3)cs2)CC1
The “hERG current change (%, negative = inhibition) at 10uM” value of the first is higher: 3.98% for the first, -8.73% for the second.

Compared with `COc1cc(NC(=O)C2CCCO2)c(OC)cc1NC(=O)c1ccccc1` (stereo not drawn), `CCOC(=O)C1CCCN(C(=O)c2ccc3nc(-c4cccc(OC)c4)oc3c2)C1` (stereo not drawn) is lower in “hERG current change (%, negative = inhibition) at 10uM” value: 8.17% for the first, -28.6% for the second.

Compared with `CC(=O)OC[C@H]1O[C@@H](Sc2cccc3cccnc23)[C@H](OC(C)=O)[C@@H](OC(C)=O)[C@@H]1OC(C)=O`, `CCOC(=O)c1c(CN(C)C)n(C)c2ccc(OC(C)=O)cc12.Cl` is lower in “hERG current change (%, negative = inhibition) at 10uM” value: -11.4% for the first, -41.3% for the second.

Compared with `CCCN(C#N)c1nc(NCC)nc(NC(C)C)n1`, `CCCn1nnc(NC(=O)c2ccc(OC)cc2)n1` is higher in “hERG current change (%, negative = inhibition) at 10uM” value: -10.2% for the first, 2.42% for the second.

Compared with `O=C1CN(CC(=O)Nc2ccc(Cl)cc2)CCN1`, `O=S(=O)(c1cc(Cl)ccc1Cl)N1CCN(Cc2ccco2)CC1` is lower in “hERG current change (%, negative = inhibition) at 10uM” value: -4.87% for the first, -54.1% for the second.

Going from `CC(=O)c1cccc(NC(=O)N2C3CCCC2CC(NC(=O)C2CC2)C3)c1` (stereo not drawn) to `CC(NC(=O)C1CCCN(S(=O)(=O)c2cccs2)C1)c1ccccc1` (stereo not drawn), the “hERG current change (%, negative = inhibition) at 10uM” value falls from 17.2% to 6.73%.

Compared with `COC(C(=O)Nc1ccnn1C1CCN(Cc2ccc(Cl)s2)CC1)c1ccccc1` (stereo not drawn), `COC(C(=O)Nc1ccnn1C1CCN(Cc2ccc(C)s2)CC1)c1ccccc1` (stereo not drawn) is lower in “hERG current change (%, negative = inhibition) at 10uM” value: -5.29% for the first, -50.8% for the second.

First: COC(C(=O)Nc1ccnn1C1CCN(Cc2nccs2)CC1)c1ccccc1 (stereo not drawn)
Second: COc1ccccc1C(=O)Nc1ccnn1C1CCN(Cc2ccccc2OCCO)CC1
The “hERG current change (%, negative = inhibition) at 10uM” value of the first is higher: 0.847% for the first, -78.7% for the second.

Compared with `Cc1cc(OCC(=O)Nc2cccnc2)c2c(C)cc(=O)oc2c1`, `COC(=O)C1=C(C)Nc2c(c(=O)n(C)c(=O)n2C)C1c1cccnc1` (stereo not drawn) is lower in “hERG current change (%, negative = inhibition) at 10uM” value: 4.24% for the first, -2.61% for the second.

Going from `CC(O)C(O)C(O)C(O)C1NCCS1` (stereo not drawn) to `O=C(NCC1(c2ccccc2)CCOCC1)c1cccs1`, the “hERG current change (%, negative = inhibition) at 10uM” value rises from 6.81% to 13.9%.

Going from `Cc1cc(C)cc(N(CCC#N)C(=O)COC(=O)CCc2c[nH]c3ccccc23)c1` to `O=C(NCCc1c[nH]c2ccccc12)OCCSS(=O)(=O)[O-].[Na+]`, the “hERG current change (%, negative = inhibition) at 10uM” value rises from -32.6% to 9.49%.

Going from `Br.O=C(c1ccc(Br)cc1)c1sc(N2CCOCC2)nc1-c1ccccc1` to `CCOC(=O)c1c(CSc2ccccc2)n(C)c2ccc(O)cc12`, the “hERG current change (%, negative = inhibition) at 10uM” value rises from -1.44% to 21.3%.

First: CCCN(Cc1cc2ccc(C)cc2[nH]c1=O)S(=O)(=O)c1ccccc1
Second: CCOC(=O)c1c(CS(=O)(=O)c2ccccc2)n(C)c2cc(Br)c(O)c(CN(C)C)c12
The “hERG current change (%, negative = inhibition) at 10uM” value of the first is higher: 6.34% for the first, -50.4% for the second.

Going from `Cc1ccc(S(=O)(=O)N2CCN(Cc3ccco3)CC2)c(C)c1` to `O=C(c1ccco1)N1CCN(S(=O)(=O)c2cc(Cl)ccc2Cl)CC1`, the “hERG current change (%, negative = inhibition) at 10uM” value rises from -35.6% to -21.5%.

First: CC(=O)C(Sc1nc(N(C)C)nc(N(C)C)n1)C(=O)Nc1ccccc1 (stereo not drawn)
Second: CCOC(=O)c1c(CSc2ccccc2)n(C)c2cc(Br)c(O)c(CN(C)C)c12
The “hERG current change (%, negative = inhibition) at 10uM” value of the first is higher: -3.04% for the first, -68.5% for the second.

Compared with `COc1cccc2c1OCC(C(=O)OCc1cccnc1)=C2`, `COc1ccc2c(c1)C=C(C(=O)OCc1cccnc1)CO2` is higher in “hERG current change (%, negative = inhibition) at 10uM” value: -17.4% for the first, 3.63% for the second.

Compared with `O=C(OCc1cccnc1)C1=Cc2ccccc2OC1`, `CN(C)C(=O)COC(=O)[C@H](Cc1ccccc1)NC(=O)c1ccco1` is higher in “hERG current change (%, negative = inhibition) at 10uM” value: -64.9% for the first, 7.23% for the second.

First: CCN(CC)C(=O)c1cc2c(=O)c3cc(F)ccc3oc2nc1C
Second: CCN(CC)C(=O)c1cc2c(=O)c3cc(Cl)ccc3oc2nc1C
The “hERG current change (%, negative = inhibition) at 10uM” value of the first is higher: -10.8% for the first, -66.1% for the second.

First: Cc1nc2oc3ccc(Cl)cc3c(=O)c2cc1C(=O)O
Second: Cc1ccc(CNC(=O)COC(=O)c2ccc(Cl)c(N)c2)cc1
The “hERG current change (%, negative = inhibition) at 10uM” value of the first is higher: 19% for the first, -3.37% for the second.

First: CN(CC(=O)Nc1ccccc1C(F)(F)F)C(=O)CCc1nc2sc3c(c2c(=O)[nH]1)CCCC3
Second: CCc1nc2ccccc2n1Cc1ccc(F)cc1
The “hERG current change (%, negative = inhibition) at 10uM” value of the first is higher: 7.94% for the first, -0.73% for the second.

First: CCC(c1nc2ccccc2c(=O)n1CCCn1ccnc1)N1C(=O)c2ccccc2C1=O (stereo not drawn)
Second: O=C1c2ccccc2C(=O)N1CCc1nc2ccccc2c(=O)n1CCCn1ccnc1
The “hERG current change (%, negative = inhibition) at 10uM” value of the first is higher: -38.8% for the first, -62.5% for the second.

Going from `O=C1c2ccccc2C(=O)N1Cc1nc2ccccc2c(=O)n1Cc1ccco1` to `O=C1c2ccccc2C(=O)N1CCc1nc2ccccc2c(=O)n1Cc1ccco1`, the “hERG current change (%, negative = inhibition) at 10uM” value falls from 21.3% to -61.8%.

First: Cc1nc2ccccc2c(=O)n1CCCn1ccnc1
Second: O=C1c2ccccc2C(=O)N1CCCn1ccnc1
The “hERG current change (%, negative = inhibition) at 10uM” value of the first is lower: -17% for the first, 17.1% for the second.

Compared with `O=C1c2ccccc2C(=O)N1CCCc1nc2ccccc2c(=O)n1CCCn1ccnc1`, `O=C1c2ccccc2C(=O)N1CCCc1nc2ccccc2c(=O)n1-c1cccnc1` is higher in “hERG current change (%, negative = inhibition) at 10uM” value: -65% for the first, -39.7% for the second.

First: Cc1cnc(C(=O)OCC(=O)N2CCN(S(=O)(=O)c3ccc(Cl)cc3)CC2)cn1
Second: CCOC(=O)c1c(CN2CCCCC2)n(C)c2cc(Br)c(O)c(CN(C)C)c12
The “hERG current change (%, negative = inhibition) at 10uM” value of the first is higher: 4.81% for the first, -19% for the second.

Compared with `CCOC(=O)c1c(CN2CCOCC2)n(C)c2cc(Br)c(O)c(CN(C)C)c12`, `CCOC(=O)c1c(CN2CCOCC2)n(C)c2cc(Br)c(O)c(CN(C)C)c12.Cl` is higher in “hERG current change (%, negative = inhibition) at 10uM” value: -27.4% for the first, -26.6% for the second.

First: CCOC(=O)c1c(CSc2ccc(C)cc2)n(C)c2cc(Br)c(O)c(CN(C)C)c12.Cl.O
Second: CCOC(=O)c1c(CSc2cccs2)n(C)c2cc(Br)c(O)c(CN(C)C)c12.Cl
The “hERG current change (%, negative = inhibition) at 10uM” value of the first is higher: -54.9% for the first, -68.3% for the second.

First: CCOC(=O)c1c(C)n(C)c2cc(Br)c(O)c(O)c12
Second: CCOC(=O)c1c(CSc2ccccc2)n(C)c2cc(Br)c(OC)c(O)c12
The “hERG current change (%, negative = inhibition) at 10uM” value of the first is lower: 8.12% for the first, 16.2% for the second.
